From ChEMBL document CHEMBL1857833, “Screening and optimization of specific chemical series against human African Trypanosomiasis (HAT)”
About 390 (8.9%) of roughly 4,400 compounds showed an effect of 50% or more. The entries come from a sample that favours strong results as a whole.

Each compound was assayed on Trypanosoma brucei (assay: DNDI: Inhibition of Human African Trypanosomiasis, SBRI 427, in vitro at 2 ug.mL-1).
Type: functional

Structure (SMILES)	% inhibition
Cc1cccc(N2CCN(Cc3coc(-c4ccccc4F)n3)CC2)c1C	-33%
CSc1ccc(Oc2nc(C)ccc2/C(=N/O)NCCN(C)C)cc1C	-3%
Cc1ccc(Oc2ccc(/C(=N/O)NCc3c(F)cccc3F)cn2)c(C)c1	16%
Fc1ccccc1-c1nc(CNCc2cccc3ccccc23)co1	24%
Cc1ccc(Oc2ncccc2/C(=N/O)NCC2CC2)c2c1CCC2	99%
Cc1cc(C)cc(CN/C(=N\O)c2cccnc2OCC(C)(C)C)c1	-8%
Cc1cccc(-c2nc(Cn3cc(-c4ccccc4)c(C)n3)co2)c1	-11%
Cc1ccccc1-c1nc(CN(C)C(C)c2ccccc2)co1 (stereo not given)	13%
Cc1ccc(/C(=N/O)N2CCCCC2)c(Oc2ccc3oc4ccccc4c3c2)n1	7%
CCN(Cc1coc(-c2ccccc2C)n1)c1ccc2c(c1)OCO2	13%
CCOc1ccccc1-c1nc(CN(C)CC(C)C)co1	3%
CSc1ccc(Oc2cc(/C(=N/O)NCC3CCCO3)ccn2)cc1 (stereo not given)	6%
Cc1ccc(CN/C(=N\O)c2cccnc2Oc2ccc3ccccc3c2)o1	19%
Fc1ccc(-c2nc(Cn3ncc4c3CCCC4)co2)cc1	1%
CN(Cc1coc(-c2ccc(C(F)(F)F)cc2)n1)CC1OCCO1	-7%
O/N=C(\NCC1CC1)c1cccnc1Oc1ccc2ccccc2c1	99%
Cc1cc(C)cc(Oc2ccc(/C(=N/O)NCC(C)C)cn2)c1	90%
CSc1ccc(Oc2nc(C)ccc2/C(=N/O)N2c3ccccc3CCC2C)cc1C (stereo not given)	0%
COc1ccc(N(C)Cc2coc(-c3ccc(F)cc3)n2)cc1	-2%
CCC(C)(C)N/C(=N\O)c1ccc(Oc2ccc(F)cc2)nc1	27%
CCC(C)(C)N/C(=N\O)c1ccc(C)nc1Oc1ccc(Cl)cc1	-12%
COCCN(Cc1coc(-c2cccc3ccccc23)n1)C(C)C	6%

Structure (SMILES)	% inhibition
O/N=C(\NCc1cccnc1)c1cccnc1OCC1CCCCC1	6%
O/N=C(\NCc1cccnc1)c1ccc(Oc2ccc3oc4ccccc4c3c2)nc1	84%
Cc1ccc(Oc2cc(/C(=N/O)N3CCCCC3)ccn2)c2c1CCC2	19%
CC1(C)Cc2cccc(Oc3ccc(/C(=N/O)NC4CCc5ccccc54)cn3)c2O1 (stereo not given)	10%
CCC(C)(C)N/C(=N\O)c1ccnc(Oc2cccc(F)c2)c1	1%
CCOc1ccccc1-c1nc(CNC(CC)COC)co1 (stereo not given)	5%
COc1cc(C)ccc1Oc1nc(C)ccc1/C(=N/O)NCc1ccccc1	99%
COC(=O)C1CCN(/C(=N\O)c2ccnc(Oc3ccc(F)c(Cl)c3)c2)CC1	-5%
Cc1ccc(Oc2ccc(/C(=N/O)NC3CC3)cn2)c(C)c1	26%
CC(C)(C)CNCc1coc(-c2ccc(Cl)cc2Cl)n1	14%
C=COCCCNCc1coc(-c2ccc(C)cc2)n1	-5%
Fc1cccc(-c2nc(CNCc3ccc(OC(F)(F)F)cc3)co2)c1	7%
Cc1ccc(/C(=N/O)NCc2ccccc2C)c(Oc2cc(Cl)ccc2Cl)n1	18%
Brc1ccccc1-c1nc(CNC[C@@H]2CCCO2)co1	-9%
O/N=C(\NCc1c(F)cccc1F)c1cccnc1Oc1c(F)cccc1F	95%
COCCN(Cc1coc(-c2ccccc2Cl)n1)C(C)C	-24%
CCN1CCN(Cc2coc(-c3ccc(C(F)(F)F)cc3)n2)CC1	10%
C[C@@H]1C(NCc2coc(-c3cccc(F)c3)n2)C[C@H]2C[C@@H]1C2(C)C (stereo not given in full)	90%
c1ccc2c(-c3nc(CNCCCN4CCOCC4)co3)cccc2c1	30%
CSCCN/C(=N\O)c1ccc(C)nc1Oc1cccc(F)c1	12%
O/N=C(\NCc1cccnc1)c1ccc(Oc2cc(Cl)ccc2Cl)nc1	8%
COc1ccc(Oc2ncccc2/C(=N/O)NCc2cccs2)cc1	37%

Structure (SMILES)	% inhibition
C[C@H]1C(NCc2coc(-c3ccccc3Br)n2)C[C@@H]2C[C@H]1C2(C)C (stereo not given in full)	98%
O/N=C(\NCc1cccnc1)c1cccnc1Oc1ccc(F)cc1Cl	14%
CC(C)C(C)NCc1coc(-c2ccc(O)cc2)n1 (stereo not given)	33%
Cc1cccc(-c2nc(CNCC(F)(F)F)co2)c1	-2%
C=CCN(CC=C)Cc1coc(-c2ccc(OC)cc2)n1	1%
Cc1ccc(/C(=N/O)N(C)Cc2ccco2)c(Oc2cccc3c2CCCC3)n1	-8%
Cc1ccc(/C(N)=N/O)c(Oc2c(F)c(F)cc(F)c2F)n1	4%
CN(/C(=N\O)c1cccnc1Oc1ccc(F)cc1Cl)C1CCCCC1	7%
CCOc1ccc(-c2nc(CN(C)C3CCCCC3)co2)cc1	5%
CCOc1ccccc1CN/C(=N\O)c1cccnc1OC1CCC1	5%
FC(F)(F)c1ccc(-c2nc(CN3CCN(C(c4ccccc4)c4ccccc4)CC3)co2)cc1	-3%
O/N=C(\NCc1ccncc1)c1ccc(Oc2cccc(F)c2)nc1	50%
COCC(C)N/C(=N\O)c1cccnc1Oc1ccc(F)cc1 (stereo not given)	13%
Cc1cc(Oc2ccc(/C(=N/O)NCC3CC3)cn2)cc(C(C)C)c1	97%
NCCc1cn(Cc2coc(-c3cccc4ccccc34)n2)cn1	73%
Cc1cc(C)cc(Oc2ccc(/C(=N/O)NC3CCN(Cc4ccccc4)C3)cn2)c1 (stereo not given)	-11%
COc1ccc(Oc2ncccc2/C(=N/O)NCc2ccccc2C)cc1	85%
O/N=C(/c1cccnc1OCc1cccc(F)c1)N1CCN(c2ccccc2)CC1	-1%
CCCN/C(=N\O)c1ccc(C)nc1OCc1cccc(F)c1	0%
O/N=C(\NC1CCCC1)c1ccnc(Oc2cccc(F)c2)c1	82%
COc1ccc(Oc2ncccc2/C(=N/O)Nc2ccccc2)cc1	-9%
